# PubChem BioAssay
# Where “and” joins values, the source holds several entries; their conditions need not be identical. Identical values can stand only once. Calls of active or inactive are those of the source. Cut-off read from the data, not from the text of the source, unless noted: active = inhibition above about 80%; inactive = the rest.
# How the values were obtained:
# [1] = HDN33 neuroblastoma growth inhibition, cell-based, chromothripsis tumors, cisplatin or BGB combos (AID 1671450); conditions: HDN33 neuroblastoma cells, stronger effect = higher value;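 note: cells exposed to compound for four days; 0% = vehicle DMSO and 100% = cell killing by high DMSO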
# [2] = ICB984 medulloblastoma cell growth inhibition, synergistic combos for chromothripsis tumors, cisplatin or BGB combos (AID 1671451; call rule not given here;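 note: cells exposed for 96 hours before readout; 0% = vehicle DMSO and 100% = killing by high DMSO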); conditions: ICB984 medulloblastoma cells, drug combinations, stronger effect = higher value
# [3] = LFS_MB_1R medulloblastoma cell growth inhibition, synergistic combos for chromothripsis tumors, cisplatin or BGB combos (AID 1671452); conditions: LFS_MB_1R medulloblastoma cells, stronger effect = higher value;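 note: cells exposed for 96 hours before readout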
# [4] = HTB85 osteosarcoma cell growth inhibition, synergistic combos for chromothripsis tumors, BGB or cisplatin IC20 combos (AID 1671453); conditions: HTB85 osteosarcoma cells, drug combinations, stronger effect = higher value;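 note: cells exposed for 96 hours before readout; 0% = vehicle DMSO and 100% = high DMSO killing control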
# [5] = CRL2098 osteosarcoma cell growth inhibition, synergistic combos for chromothripsis tumors, BGB or cisplatin IC20 combos (AID 1671454); conditions: CRL2098 osteosarcoma cells, drug combinations, stronger effect = higher value;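 note: cells exposed for 96 h before readout; 0% = vehicle DMSO and 100% = killing by high DMSO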
# [6] = HD-MB03 medulloblastoma cell growth inhibition, synergistic combos for chromothripsis tumors, BGB or cisplatin IC20 combos (AID 1671455; in the data active = inhibition above about 83%;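 note: 0% = vehicle DMSO and 100% = high DMSO as cytotoxic control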); conditions: HD-MB03 medulloblastoma cells, stronger effect = higher value
# [7] = UWB1.289 ovarian carcinoma cell growth inhibition, synergistic combos for chromothripsis tumors, BGB or cisplatin combos (AID 1671456); conditions: UWB1.289 ovarian carcinoma cells, stronger effect = higher value;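 note: cells exposed to compound for four days; 0% = vehicle DMSO and 100% = killing by high DMSO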
# [8] = LFS_MB_2R medulloblastoma cell growth inhibition, synergistic combos for chromothripsis tumors, cisplatin combos (AID 1671457); conditions: LFS_MB_2R medulloblastoma cells, stronger effect = higher value;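 note: cells exposed to compound for four days before readout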
# [9] = MDA-MB-436 breast carcinoma cell growth inhibition, synergistic combos for chromothripsis tumors, BGB or cisplatin combos (AID 1671458; call rule not given here;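 note: cells exposed for 96 hours; 0% = vehicle DMSO and 100% = killing by high DMSO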); conditions: MDA-MB-436 breast carcinoma growth inhibition, drug combinations, stronger effect = higher value
# [10] = UWB1.289_BRCA1 ovarian cancer growth, cell-based, BGB or cisplatin combinations (AID 1671459); conditions: UWB1.289 BRCA1 ovarian carcinoma, drug combinations, stronger effect = higher value
# [11] = human astrocyte viability loss, single and combined drugs, cytotoxicity control for chromothriptic childhood tumor combination screen, cell-based, BGB or cisplatin IC20 combos (AID 1671460); conditions: Human astrocytes, drug combinations, stronger effect = higher value;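 note: cells exposed to compounds for 96 hours before viability readout; 0% = vehicle and 100% = killing control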
# [12] = growth inhibition of BT084 medulloblastoma cells, cell-based, ICGC_MB145, cisplatin and BGB IC40 combos (AID 1671461); conditions: drug combinations, stronger effect = higher value;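 note: cells exposed to drugs for 96 hours; 0% = vehicle DMSO and 100% = high DMSO full killing control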
# [13] = growth inhibition of RCMB18 medulloblastoma cells, cell-based, cisplatin and BGB IC40 combos (AID 1671462); conditions: stronger effect = higher value;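 note: cells exposed to compound for four days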
# [14] = growth inhibition of CRL1545 osteosarcoma cells, cell-based, cisplatin and BGB IC20 combos (AID 1671464); conditions: stronger effect = higher value;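 note: cells exposed to compound for 96 hours before readout; 0% = vehicle DMSO and 100% = high DMSO killing control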
# [15] = measured here: with cisplatin IC20 combination, at 0.5 µM
# [16] = measured here: combination with cisplatin, at 0.5 µM
# [17] = measured here: combination with cisplatin, at 5 µM
smiles,measurement,setting,value
NC(=O)c1ccc(I)c([N+](=O)[O-])c1,inhibition,[1]; [15],8.47% and -16.9%
same,inhibition,"[1]; single agent, at 5 µM",-4.01% and -42.6%
same,inhibition,"[2]; BGB IC20 combo, at 0.005 µM",6.79% and -19.8%
same,inhibition,"[2]; BGB IC40 combo, at 0.005 µM",-8.71% and -63.3%
same,inhibition,"[2]; BGB IC40 combo, at 0.05 µM",6.96% and -25.8%
same,inhibition,[2]; at 0.5 µM,-18.4% (inactive) and -40.8% (inactive)
same,inhibition,"[2]; cisplatin combo, at 0.05 µM",4.36% and -30.8%
same,inhibition,"[2]; cisplatin combo, at 0.5 µM",-11.9% and -53.2%
same,inhibition,"[2]; cisplatin combo, at 5 µM",-10.4% and -25.8%
same,inhibition,"[2]; measured here: 5 uM single agent, at 5 µM",-7.67% and -25%
same,inhibition,[3]; at 0.5 µM,-3.89% (inactive) and -33.7% (inactive)
same,inhibition,"[3]; measured here: combination with BGB IC40, at 0.05 µM",-3.85% and -20%
same,inhibition,[3]; [16],-8.55% and -54.4%
same,inhibition,[3]; [17],14.7% and -8.48%
same,inhibition,[4]; at 0.5 µM,9.09% (inactive) and -11.2% (inactive)
same,inhibition,"[4]; measured here: with BGB IC20, at 0.5 µM",18.2% and -8.85%
same,inhibition,"[4]; measured here: with BGB IC20, at 5 µM",-13% and -0.795%
same,inhibition,"[4]; measured here: with cisplatin IC20, at 0.5 µM",-4.67% and -22.1%
same,inhibition,"[4]; measured here: with cisplatin IC20, at 5 µM",-22.8% and -21.8%
same,inhibition,"[4]; single agent, at 5 µM",-0.511% and -17.6%
same,inhibition,[5]; at 0.5 µM,-9.77% (inactive) and -68.7% (inactive)
same,inhibition,"[5]; measured here: combination with BGB at IC20, at 0.5 µM",4.55% and -23.6%
same,inhibition,"[5]; measured here: combination with cisplatin at IC20, at 0.5 µM",-0.612% and -98.1%
same,inhibition,[6]; at 0.5 µM,2.12% (inactive) and -9.81% (inactive)
same,inhibition,"[6]; measured here: combo with BGB at IC20, at 0.5 µM",8.1% and -18.5%
same,inhibition,"[6]; measured here: combo with cisplatin at IC20, at 0.5 µM",1.77% and -5.96%
same,inhibition,[7]; at 0.5 µM,4.39% (inactive) and -12.6% (inactive)
same,inhibition,"[7]; measured here: inhibition with BGB combination, at 0.05 µM",-4.87% and -28.1%
same,inhibition,"[7]; measured here: inhibition with cisplatin combination, at 0.05 µM",4.41% and -26.6%
same,inhibition,[8]; at 0.5 µM,-3.62% (inactive) and -27.7% (inactive)
same,inhibition,[8]; [16],4.37% and -27.4%
same,inhibition,[8]; [17],-55.7% and -23.8%
same,inhibition,[9]; at 0.5 µM,-14.6% (inactive) and -27.1% (inactive)
same,inhibition,"[9]; measured here: BGB combination, at 0.5 µM",-12.7% and -19.7%
same,inhibition,"[9]; measured here: BGB combination, at 5 µM",6.5% and -14.3%
same,inhibition,"[9]; measured here: cisplatin combination, at 0.5 µM",-24.5% and -37.3%
same,inhibition,"[9]; measured here: cisplatin combination, at 5 µM",-16.7% and -24%
same,inhibition,"[10]; BGB combination, concentration series, at 5 µM",8.62% and -14.6%
same,inhibition,[10]; at 0.5 µM,3.67% (inactive) and -21.5% (inactive)
same,inhibition,"[10]; cisplatin combination, concentration series, at 5 µM",11.7% and -8.59%
same,inhibition,[11]; at 0.5 µM,13.4% (inactive) and -16.5% (inactive)
same,inhibition,"[11]; measured here: combo with BGB IC20, at 0.5 µM",12.4% and -9.72%
same,inhibition,"[11]; measured here: combo with cisplatin IC20, at 0.5 µM",18.2% and -4.93%
same,inhibition,[12]; at 0.5 µM,-19.3% (inactive) and -16.2% (inactive)
same,inhibition,"[12]; cisplatin combination, at 0.5 µM",8.84% and -1.53%
same,inhibition,"[12]; cisplatin combination, at 5 µM",4.99% and 0.215%
same,inhibition,"[12]; measured here: BGB IC40 combination 0.05 uM, at 0.05 µM",25.4% and -22.5%
same,inhibition,"[12]; single agent, at 5 µM",-9.27% and -35.4%
same,inhibition,[13]; at 0.5 µM,2.19% (inactive) and -9.96% (inactive)
same,inhibition,"[13]; cisplatin combo, at 5 µM",15.5% and 33.9%
same,inhibition,"[13]; measured here: BGB IC40 combination, at 0.05 µM",-12.1% and -17.3%
same,inhibition,[13]; [16],21.4% and 23.8%
same,inhibition,"[13]; single agent, at 5 µM",-9.55% and -39.2%
same,inhibition,[14]; at 0.5 µM,3.31% (inactive) and -13.9% (inactive)
same,inhibition,"[14]; measured here: with BGB IC20 combination, at 0.5 µM",-14.5% and -22.9%
same,inhibition,[14]; [15],10.2% and -9.34%
same,inhibition,"[14]; single agent, at 0.05 µM",-40.1% and -19.9%
same,inhibition,"[14]; single agent, at 5 µM",-12.7% and -3.93%
